Measurements: PubChem BioAssay AID1645887 (National Center for Advancing Translational Sciences (NCATS), 2021)
Out of some 16,000 compounds screened, about 40 (0.2%) were called active. About 1% were inconclusive and are not listed. Calls come from the whole dose curve; as a rule, active = well fitted activation curve with a large enough effect; inconclusive = small, poorly fitted or top-dose-only effect, or another doubt; inactive = no such curve, though single readings can be large or run the other way. The full list was thinned out, with actives kept by preference.

Target: Rap guanine nucleotide exchange factor 4 (Homo sapiens) (UniProt Q8WZA2)
Sequence (Q8WZA2 whole entry, looked up): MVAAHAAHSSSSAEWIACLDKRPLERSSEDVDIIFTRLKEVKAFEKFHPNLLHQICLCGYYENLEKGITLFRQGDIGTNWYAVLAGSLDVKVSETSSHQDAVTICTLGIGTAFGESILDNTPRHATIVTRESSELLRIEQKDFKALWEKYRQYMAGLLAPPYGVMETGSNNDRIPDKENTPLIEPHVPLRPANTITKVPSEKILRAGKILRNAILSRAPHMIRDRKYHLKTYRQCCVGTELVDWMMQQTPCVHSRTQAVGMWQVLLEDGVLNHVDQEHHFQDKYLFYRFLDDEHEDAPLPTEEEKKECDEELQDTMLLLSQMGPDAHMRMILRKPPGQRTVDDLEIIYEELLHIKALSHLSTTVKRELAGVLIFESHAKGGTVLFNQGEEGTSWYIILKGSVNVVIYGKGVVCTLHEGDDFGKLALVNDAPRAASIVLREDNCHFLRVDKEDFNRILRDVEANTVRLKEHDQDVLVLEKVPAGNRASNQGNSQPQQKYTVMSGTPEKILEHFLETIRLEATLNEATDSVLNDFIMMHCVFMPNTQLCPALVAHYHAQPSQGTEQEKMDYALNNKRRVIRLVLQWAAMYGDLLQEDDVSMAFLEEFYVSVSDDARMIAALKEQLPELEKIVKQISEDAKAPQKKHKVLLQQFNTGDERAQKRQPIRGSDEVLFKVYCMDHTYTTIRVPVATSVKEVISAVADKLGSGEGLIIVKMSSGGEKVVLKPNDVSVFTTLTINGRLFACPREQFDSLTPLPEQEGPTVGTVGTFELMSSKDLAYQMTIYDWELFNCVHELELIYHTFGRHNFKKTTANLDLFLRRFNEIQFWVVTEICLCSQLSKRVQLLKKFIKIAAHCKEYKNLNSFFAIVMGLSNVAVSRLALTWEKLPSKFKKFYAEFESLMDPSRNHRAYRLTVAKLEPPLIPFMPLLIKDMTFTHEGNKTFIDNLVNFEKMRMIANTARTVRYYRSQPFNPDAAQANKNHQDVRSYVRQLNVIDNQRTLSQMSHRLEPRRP
Assay: Validation qHTS for agonist of cAMP-regulated guanine nucleotide exchange factor 4 (EPAC2);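 for activation: exchange makes BODIPY-GDP fluorescence drop when released from Rap1B; series mostly up to about 150 µM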
Conditions: EPAC2 Rap1B BODIPY-GDP exchange, fluorescence; activation: active compounds read high
Excerpt: Principle Investigator: Xiaodong Cheng Ph.D.
The University of Texas Medical Branch, […], TX
In multi-cellular eukaryotic organisms, the effects of cAMP are transduced by two ubiquitously-expressed intracellular cAMP receptors, the classic protein kinase A/cAMP-dependent protein kinase (PKA/cAPK) and the more recently discovered exchange protein directly activated by cAMP/cAMP-regulated guanine nucleotide exchange factor (EPAC/cAMP-GEF). Both PKA and EPAC are ubiquitously expressed in all tissues, and an increase in intracellular cAMP levels will lead to the activation of both PKA and EPAC. Therefore, careful dissections of the individual role and relative contribution of EPAC and PKA within the overall cAMP signaling in various model systems are critical for further elucidating the mechanism of cAMP signaling. To date no EPAC-specific antagonists and agonist, as well as isoform-specific agonists have been reported, and developing EPAC-specific pharmacological probes to determine the physiological functions that EPAC play in the overall cAMP-mediated signaling remains a major challenge within the research field. Furthermore, identified regulators of EPAC may lead to new mechanism-based therapeutic strategies specifically targeting the EPAC / cAMP-signaling components as EPAC has been implicated to play important roles in major human pathological conditions such as diabetes, heart disease, and cancer.
This qHTS will be used to screen the Molecular Libraries Small Molecule Repository (MLSMR) as a concentration-titration series using the NCGC unique quantitative screening (qHTS) platform to find activators for EPAC1. In addition, this assay will also be used as a counterscreen for the EPAC2 qHTS. This fluorescent based assay is developed and validated for EPAC1 that measures exchange using EPAC effector Rap1 complex with BODIPY-GDP, a GDP analog with a tethered fluorophores. Activators are identified by monitoring the change in fluorescence signal as the exchanged free BODIPY-GDP has a reduced fluorescence compared to Rap1-bound BODIPY-GDP. Increase in signal (activation) is the desired outcome for the EPAC1 agonist while no activity in this assay is desired for the EPAC2 agonist counterscreen.
[1] de Rooij, J., Zwartkruis, F. J., Verheijen, M. H., Cool, R. H., Nijman, S. M., Wittinghofer, A., and Bos, J.L. (1998) Nature 396, 474-477.
Briefly, three uL of reagents (100 nM EPAC2, 250 nM RAP1B-BODIPY-GDP, 50 uM GDP) were dispensed into a 1536-well Greiner black solid-bottom medium binding assay plate. Controls and test compounds (23 nL) were transferred to the plate via a Kalypsys pin tool equipped with a 1536-pin array. The plates were centrifuged at 1,000 rpm for 15 seconds followed by 5 minute incubation at room temperature. The assay plates were read at 5 minute intervals for 30 minutes in the ViewLux plate reader using 480nm excitation and 540nm emission filters. The results were normalized to the agonist positive control of 6.5 mM cAMP.
% is set by controls: 0 for no effect and ±100 for the full control effect; potency is the fitted concentration of half-maximal effect.

activation, inactive:
CC(=O)NCCNc1nc(-c2ccccc2CN(C)C)nc2ccccc12 -19.9%
CCCCCCCCCCCCCCCCCCN(CCCCCCCCCCCCCCCCCC)c1ccc(/C=C/c2ccnc3ccccc23)cc1 -21.8%
Cc1cc2c(c(-c3cnccn3)c1)OC(CNC(=O)c1cc(Cl)ccc1F)C2 (stereo not given) 5.25%
Cn1c(C(c2cc3ccccc3n2C)c2cc3ccccc3n2C)cc2ccccc21 11.4%
C[C@]12CC[C@@H]3c4ccc(OC(=O)c5ccccc5)cc4CC[C@H]3[C@@H]1CC[C@@H]2O -2.11%
CN(C)C(=O)c1ccc(-c2nc(N3CCOCC3)c3ccccc3n2)cc1 -5.48%
C[C@@H]1CN(Cc2ccc3c(c2)CN(Cc2cccc4c2OCO4)CCO3)C[C@H](C)O1 -2.91%
COc1cccc(-c2nc(N3CCN(C)CC3)c3ccccc3n2)c1 -6.1%
Cc1c(C(=O)NCc2ccco2)cnn1-c1ncc2c(n1)-c1ccccc1CC2 -0.162%
COc1cc(N)c(N)cc1OC -7.59%
COc1ccc(N2C(=O)[C@@H]3C[C@H]2CN3Cc2ccc3nccnc3c2)cc1Cl -3.06%
CC(C)c1c(O)ccc2c1CCC1[C@@](C)(C=O)CCC[C@@]21C (stereo not given in full) 22.5%
Cc1cc(=O)oc2c(O)c(O)ccc12 -5.12%
CC(C)C(C)/C=C/C(C)C1CCC2C3=CCC4CC(=O)CC[C@@]4(C)C3CC[C@]21C (stereo not given in full) 0.449%
CC(C)NC(=O)[C@@H]1C[C@@H](Sc2ccccn2)CN1C1CCN(C)CC1 -0.85%
CC(C)C[C@@H](CO)N1CCN(Cc2cccc(C#N)c2)CCC1=O -27.7%
COc1c(O)cc2c(=O)oc3c(OC)c(O)cc4c(=O)oc1c2c34 -13.8%
Cc1cnc(SCCN2CCOCC2)nc1C1CCCN(C(=O)c2cccc3c(C)c(C)[nH]c23)C1 (stereo not given) -5.56%
C=C1CCC(OC(C)=O)/C(C)=C/CC2[C@H]1CC2(C)C (stereo not given in full) -15.7%
C[N+]1(Cc2ccccc2)CCC(C(=O)OCC2CCCC2)CC1 (stereo not given) -12.2%
COc1cccc2c1C(=O)c1c(O)c3c(c(O)c1C2=O)C[C@@](O)(C(=O)CO)C[C@@H]3O[C@H]1C[C@H](N)[C@H](O)[C@H](C)O1 -17.2%
O=c1c(-c2ccccc2)nc2cnc(Oc3ccccc3)nc2n1Cc1cccs1 -18.6%
CC1(S(=O)(=O)O)CC(=O)c2ccccc2C1=O (stereo not given) 3.25%
COc1cccc(Cn2c(=O)c(-c3ccc(F)cc3)nc3cnc(N4CCNCC4)nc32)c1 12.8%

Potency, active:
COc1cccc2c1C(=O)c1c(O)c3c(c(O)c1C2=O)C[C@@](O)(C(C)=O)C[C@@H]3O[C@H]1C[C@H](N)[C@H](O)[C@H](C)O1 100 µM
